According to PubChem BioAssay:
The source made the active and inactive calls. Unless noted, no rule for the calls is given here.

Tests used:
[1] = tested on: XIP peptide (Xip251-270) binding; assay: small-molecule binders of XIP peptide, primary screen, biochemical, small-molecule microarray, fluorescence 635/667 nm, 0.1 µg/mL protein (AID 1182); settings: fluorescent protein binding, 635 nm, higher = more signal, called active from +8 up or from −8 down
XIP peptide (Xip251-270) = assay: small-molecule binders of XIP peptide, primary screen, biochemical, small-molecule microarray, fluorescence 635/667 nm, 0.5 µg/mL protein (AID 1183); settings: small-molecule microarray binding, fluorescence 635 nm; higher = more signal
[2] = Plasmodium falciparum growth inhibition, primary screen, strain 3D7, DAPI fluorescence, 100 nL (AID 1184);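 also: parasites grown inside human red blood cells in medium with human serum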; settings: P. falciparum 3D7 growth, 3 d, higher = more signal
[3] = biological target: Homeobox protein Hox-A13 (Mus musculus) (UniProt Q62424); assay: inhibitors of HoxA13-DNA binding, primary screen, biochemical, fluorescence polarization, labeled oligonucleotide (AID 1185); settings: 15 min, higher = more signal, called active from +8 up or from −8 down
[4] = inhibitors of hydroxyurea-induced Chk1 phosphorylation, primary screen, imaging, HeLa, phospho-Chk1 antibody, percent positive cells (AID 1186); settings: hydroxyurea-induced phospho-Chk1 immunofluorescence imaging, higher = more signal
[5] = inhibitors of hydroxyurea-induced Chk1 phosphorylation, primary screen, imaging, HeLa, phospho-Chk1 nuclear intensity (AID 1187); settings: hydroxyurea-induced phospho-Chk1 immunofluorescence imaging, higher = more signal

Homeobox protein Hox-A13 (Mus musculus), sequence (Q62424 whole entry, looked up): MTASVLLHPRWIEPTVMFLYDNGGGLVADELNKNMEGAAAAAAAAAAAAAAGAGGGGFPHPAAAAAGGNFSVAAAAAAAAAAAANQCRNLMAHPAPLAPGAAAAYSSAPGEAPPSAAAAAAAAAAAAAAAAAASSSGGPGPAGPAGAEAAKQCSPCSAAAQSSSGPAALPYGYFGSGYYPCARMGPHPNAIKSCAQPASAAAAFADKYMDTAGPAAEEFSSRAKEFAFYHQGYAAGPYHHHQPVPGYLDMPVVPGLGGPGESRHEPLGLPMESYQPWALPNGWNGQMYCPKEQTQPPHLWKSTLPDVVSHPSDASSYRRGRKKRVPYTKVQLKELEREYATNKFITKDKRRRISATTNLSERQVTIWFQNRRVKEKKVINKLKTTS

Compound | composite z-score [1] | composite z-score (XIP peptide (Xip251-270)) | z-score [2] | z-score [3] | z-score [4] | z-score [5]
COc1c(C)cc(-c2cc3c(c(-c4ccccc4)n2)[Si](C(C)C)(C(C)C)O[C@H]3c2ccccc2)cc1C | 0.648 (inactive) | -0.029 | -2.88 | -0.742 (inactive) | -0.59 (inactive) | -0.492 (inactive)
CC(C)[Si]1(C(C)C)O[C@@H](c2ccccc2)c2cc(-c3ccc(-c4ccc(Cl)c(Cl)c4)o3)nc(CCc3ccccc3)c21 | -0.0577 (inactive) | -1.03 | 0.952 | -0.21 (inactive) | 0.0301 (inactive) | -0.289 (inactive)
O=C1C[C@@](C(=O)O)(c2ccc([N+](=O)[O-])cc2)[C@@H](c2ccc(CO)cc2I)N1C1CCCCC1 | -0.183 (inactive) | 0.553 | -2.01 | -6.2 (inactive) | -0.195 (inactive) | 0.201 (inactive)
C[N+](C)(C)CCCC[C@@H]1NC(=O)[C@@H]2C[C@H](C(=O)NCCCCCCNC(=O)CS)[C@H](c3cccc(OCCO)c3)N2C1=O | 0.339 (inactive) | 0.623 | -0.198 | -3.62 (inactive) | -0.38 (inactive) | -0.386 (inactive)
C=C(COC)C(=O)CC[C@H](OC(=O)c1cccnc1)c1ccccc1OCCO | -0.0123 (inactive) | 0.444 | -3.02 | -4.46 (inactive) | 0.735 (inactive) | 0.565 (inactive)
C=CC[C@@]1(C(=O)NCCN2CCOCC2)N=C(c2ccc(OCCCO)cc2)O[C@@H]1c1ccccc1CN=[N+]=[N-] | 1.21 (inactive) | 0.818 | -2.13 | -1.05 (inactive) | -0.336 (inactive) | -0.254 (inactive)
CC(C)OC(=O)C1=CCC(c2cccc(Cl)c2)O1 (centres undefined) | 0.0142 (inactive) | 0.677 | -1.39 | -0.554 (inactive) | 0.147 (inactive) | 0.0282 (inactive)
COc1cc(NN2C(C(O)c3ccccc3)C=CC3C(=O)N(c4ccccc4)C(=O)C32)cc(OC)c1OC (centres undefined) | 0.396 (inactive) | 0.774 | -0.634 | -4.58 (inactive) | 0.124 (inactive) | -0.0995 (inactive)
COc1ccc([Si](C)(C)[C@H]2[C@H](CC(=O)N3CCC[C@H]3CO)O[C@@]3(C(=O)N(Cc4cccc(N5CCC5=O)c4)c4ccccc43)[C@@H]2C)cc1 | 0.185 (inactive) | 0.543 | -2.04 | -3.58 (inactive) | 0.307 (inactive) | 0.429 (inactive)
Cc1ccc(S[C@]2(C(=O)NCCCN(C)C)CC(=O)N(C(C)C)[C@@H]2c2ccc(CO)cc2I)cc1 | 0.352 (inactive) | 0.412 | -0.621 | -2.81 (inactive) | 0.535 (inactive) | 0.775 (inactive)
COCCOC(=O)N1C(=O)[C@@]2(c3cc(C#CCCO)ccc31)[C@H](c1ccc(O)cc1)N1[C@H](c3ccccc3)[C@H](c3ccccc3)OC(=O)[C@H]1[C@@H]2C(=O)N1CCCCCCC1 | 0.449 (inactive) | 0.723 | -0.0358 | -1.14 (inactive) | -0.0035 (inactive) | -0.334 (inactive)
C=CCOC(=O)[C@@H]1[C@H]2C(=O)O[C@H](c3ccccc3)[C@H](c3ccccc3)N2[C@H](c2ccc(OCCOC(=O)[C@H]3C[C@H]4C(=O)N[C@@H](CC(C)C)C(=O)N4[C@H]3c3cccc(OCCO)c3)cc2)[C@@]12C(=O)Nc1ccc(I)cc12 | 0.559 (inactive) | 0.824 | -1.68 | 2.41 (inactive) | 0.537 (inactive) | 0.273 (inactive)
O[C@@H](Cc1ccccc1)[C@@H](/C=C/c1ccccc1)NCc1ccccc1Br | -0.265 (inactive) | 0.727 | 0.871 | -0.419 (inactive) | -0.28 (inactive) | 0.364 (inactive)
CCCCN1CC=CC23O[C@@H]4/C=C\CCCOC(=O)C4[C@H]2C(=O)N(C(C)CO)[C@@H]3C1=O (some centres undefined) | 0.502 (inactive) | -0.269 | 0.494 | -4.24 (inactive) | 0.166 (inactive) | 0.711 (inactive)
CN(C)CCCCNC(=O)[C@@H]1C[C@@H]2C(=O)N[C@@H](CCCCN)C(=O)N2[C@@H]1c1cccc(OCCO)c1 | 0.388 (inactive) | 0.566 | -0.114 | -3.47 (inactive) | -0.833 (inactive) | -0.838 (inactive)
CCCC[C@H]1OB(O)C[C@H]2C1=C(C)Cn1c(=O)n(-c3ccccc3)c(=O)n12 | -0.0734 (inactive) | 0.116 | -2.15 | -0.581 (inactive) | -0.705 (inactive) | -0.679 (inactive)
C=CCC(OC(C)=O)[C@@H]1[C@@H](N(Cc2ccc(-c3ccccc3)cc2)C(=O)c2ccc(C)cc2)c2cc(OCCCO)ccc2N1C(=O)Cc1ccc(OC)cc1 (some centres undefined) | 0.0129 (inactive) | 0.703 | -1.18 | -0.664 (inactive) | -0.793 (inactive) | -0.677 (inactive)

Compound | composite z-score [1] | composite z-score (XIP peptide (Xip251-270)) | z-score [2] | z-score [3] | z-score [4] | z-score [5]
O=P(NCC1(CC2(c3ccccc3)CO2)CC1)(c1ccccc1)c1ccccc1 (centres undefined) | 0.588 (inactive) | 0.822 | 0.561 | -3.26 (inactive) | -0.124 (inactive) | -0.208 (inactive)
C=CCNC(=O)[C@H]1[C@@H]2C(=O)O[C@@H](c3ccccc3)[C@@H](c3ccccc3)N2[C@@H](c2ccc(OCCO)cc2)[C@]12C(=O)N(C(=O)OCCOC)c1ccc(C#CC3(O)CCCCCC3)cc12 | 0.404 (inactive) | 0.735 | -1.91 | -0.675 (inactive) | -0.124 (inactive) | -0.0954 (inactive)
COC(=O)[C@@]1(Cc2ccc(OC)cc2)[C@H]2c3cc(C(=O)N(C)C)n(Cc4ccc(OC)c(OC)c4)c3C[C@H]2CN1C(=O)c1ccccc1 | 0.811 (inactive) | 0.696 | -1.47 | -4.3 (inactive) | -0.225 (inactive) | 0.305 (inactive)
O=C(NCC(O)CO)[C@]1(CCS(=O)(=O)c2ccccc2)N=C(c2ccc(OCCCO)cc2)O[C@@H]1c1ccccc1 (some centres undefined) | 1.51 (inactive) | -0.0557 | -0.434 | -7.16 (inactive) | 0.429 (inactive) | -0.0974 (inactive)
O=c1cccc(-c2ccc3ccccc3c2)o1 | -0.644 (inactive) | -0.688 | 1 | -1 (inactive) | -0.319 (inactive) | -0.587 (inactive)
[N-]=[N+]=NCc1ccccc1C[C@]1(C(=O)N2CCOCC2)N=C(c2ccc(OCCCO)cc2)O[C@H]1c1ccccc1 | 0.855 (inactive) | 0.21 | -2.38 | -6.01 (inactive) | -0.638 (inactive) | -0.71 (inactive)
CCOC(=O)C[C@H]1[C@H](OC(=O)c2ccc(C(=O)c3ccccc3)cc2)[C@@H](NC(=O)c2ccc3ccccc3n2)c2cc(OCCCO)ccc2N1C(=O)c1ccc2ccccc2n1 | 0.545 (inactive) | 0.613 | -2.55 | -2.61 (inactive) | 0.226 (inactive) | 0.194 (inactive)
[N-]=[N+]=Nc1ccccc1[C@@H]1OC(c2ccc(OCCCO)cc2)=N[C@]1(CCS(=O)(=O)c1ccccc1)C(=O)N1CCCCC1 | 1.32 (inactive) | 0.574 | -2.23 | -2.67 (inactive) | 0.0919 (inactive) | -0.121 (inactive)
COCCOC(=O)N1C(=O)[C@@]2(c3cc(C#Cc4ccc(OC)cc4)ccc31)[C@H](c1ccc(OCCO)cc1)N1[C@H](c3ccccc3)[C@H](c3ccccc3)OC(=O)[C@H]1[C@@H]2C(=O)N1CCc2cc(OC)c(OC)cc2C1 | 0.179 (inactive) | 0.592 | -1.85 | 3.38 (inactive) | -0.329 (inactive) | -0.456 (inactive)
COc1ccc(C#Cc2ccc3c(c2)[C@]2(C(=O)N3)[C@H](C(=O)N3CCN(c4ncccn4)CC3)[C@H]3C(=O)O[C@H](c4ccccc4)[C@H](c4ccccc4)N3[C@@H]2c2ccc(O)cc2)cc1 | -0.219 (inactive) | 0.734 | -1.08 | -0.983 (inactive) | -0.247 (inactive) | -0.298 (inactive)
[N-]=[N+]=Nc1ccccc1[C@@H]1OC(c2ccc(OCCCO)cc2)=N[C@]1(CCS(=O)(=O)c1ccccc1)C(=O)O | 0.97 (inactive) | 0.727 | -1.19 | -4.69 (inactive) | -0.273 (inactive) | -0.0293 (inactive)
O=C(NCC(F)(F)F)[C@@H]1c2ccccc2C(=O)N(Cc2ccccc2)[C@H]1c1ccc(CO)cc1 | 0.377 (inactive) | -0.396 | -0.778 | -1.25 (inactive) | -0.571 (inactive) | -0.801 (inactive)
O=C1C2C=CC(C(O)c3ccc(Br)cc3)N(n3cnnc3)C2C(=O)N1Cc1ccccc1 (centres undefined) | 0.568 (inactive) | 0.76 | -0.084 | 0.314 (inactive) | -0.47 (inactive) | -0.618 (inactive)
[N-]=[N+]=Nc1ccccc1C[C@]1(C(=O)N2CCCCC2)N=C(c2ccc(OCCCO)cc2)O[C@H]1c1ccccc1N=[N+]=[N-] | 1.01 (inactive) | 0.659 | -2.34 | -1.63 (inactive) | -0.0268 (inactive) | 0.205 (inactive)
COc1ccc([Si](C)(C)[C@H]2[C@H](CC(=O)N3Cc4ccccc4C[C@H]3CO)O[C@@]3(C(=O)N(Cc4cccc(I)c4)c4ccccc43)[C@@H]2C)cc1 | -0.276 (inactive) | 0.287 | -2.37 | -2.66 (inactive) | -1.22 (inactive) | -0.541 (inactive)
CCN(CC)c1ccc(N2CC=CC34O[C@@H]5C=CCCOC(=O)C5[C@H]3C(=O)N(CCCO)[C@@H]4C2=O)cc1 (some centres undefined) | -0.658 (inactive) | -0.588 | -1.49 | -3.95 (inactive) | -0.28 (inactive) | -0.816 (inactive)
CCCCCCCCCCC(O)C1C=CC2C(=O)N(c3ccccc3)C(=O)C2N1Nc1ccc([N+](=O)[O-])cc1 (centres undefined) | 0.812 (inactive) | 0.801 | -0.338 | -2.71 (inactive) | 0.346 (inactive) | -0.444 (inactive)
